High-throughput results deposited in PubChem by Broad Institute.
This is a sample that favours compounds with a hit; in the whole collection about 3.2% have one here.
ERAP1 inh = human ERAP1 aminopeptidase inhibitors, primary screen, biochemical, single point, plate reader; Endoplasmic reticulum aminopeptidase 1 (Homo sapiens), Q9NZ08; recombinant ERAP1, Leu-AMC fluorescence, 60 min; inhibition, % at 10.7 µM; 0.15% of 340,000 active; AID 652197, 2013;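 active = mean replicate inhibition of at least 30%, or all replicates individually reaching that 30% level; inactive = mean below 30% and not every replicate reaching it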;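 also: 0% = neutral control wells and 100% = L-leucinethiol positive control wells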
GSIS activator = GLuc luminescence reporter in INS-1E cells, primary screen for activators of glucose-dependent secretion of insulin. INS-1E GLuc reporter insulin secretion, 2-3 h. activation, % at 16.6 µM. 0.61% of 370,000 active. AID 743287, 2014;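 active = lowest replicate activation of at least 40%, so every replicate reaches that level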;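 also: 0% = median of neutral control wells and 100% = median of IBMX positive control wells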
CaV13 ICDI inh = Primary screen for inhibitors of IQ motif and Ca2+-dependent inactivation inhibitor domain binding in CACNA1D, Förster resonance energy transfer in living cells, …. AID 743397. inhibition, % at 12.3 µM. 0.098% of 340,000 active. HEK cells, CFP/YFP FRET ICDI-IQ, plate reader, 10 min; percent FRET-ratio fall versus neutral wells;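 active = mean replicate inhibition of at least 30% and at least 1% of replicates passing that level; inconclusive = only one of the two criteria is met; inactive = neither criterion is met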;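 also: 0% = median of the neutral control wells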
PGC1a acetyl inh = inhibitors of PGC1a acetylation signal, primary screen, cell-based, U2OS, AlphaScreen, inhibitor mode; inhibition, % at 15.6 µM; AID 651687, 2012; 0.17% of 350,000 active; AlphaScreen anti-acetyl-lysine; with virally co-expressed GCN5 acetyltransferase;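 active = every replicate shows inhibition of at least 40%; inconclusive = mean inhibition at least 40% but some replicate below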;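 also: 0% = neutral control wells and 100% = positive control wells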
DENV2 CPE rescue = inhibitors of DENV2 cytopathic effect, primary screen, cell-based, plate reader, single concentration. 1.7% of 350,000 active. DENV2-infected cells, cytopathic effect rescue. AID 651640, 2012. CPE inhibition, % at 9.99 µM; in the data active = CPE inhibition above about 20%, passing the limit was not always enough; inconclusive = no clear call, values can overlap the other calls; tested in BHK-21 cells;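 also: 0% = median of neutral control wells and 100% = median of positive control wells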
Ecoli rRNA inh = reduced GFP signal of wild-type E. coli, primary screen, bacterial rRNA inhibitor project, GFP/RFP fluorescence, OD600, single point | E. coli WT GFP vs humanized-ribosome RFP mutants, 24 h; hits give low values; DMSO median 0, no signal -100 | GFP signal change (wild-type ribosome), % (concentration not given with the values) | 1.6% of 350,000 active | AID 720706, 2013;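 active = significant combined selectivity score with lowered wild-type GFP, culture density cut under 30%, mutant RFP and density less affected; inactive = any of these conditions unmet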
* = called active by the depositor; ? = inconclusive; . = no result shown; ! = not confirmed by another sample.

SMILES	ERAP1 inh	GSIS activator	CaV13 ICDI inh	PGC1a acetyl inh	DENV2 CPE rescue	Ecoli rRNA inh
Cc1ccccc1-c1cc(C(=O)NCc2cccs2)nn1CC1CC(c2cccc([N+](=O)[O-])c2)=NO1 (stereo not given)	.	-5	-5	.	-7	8
N=C1/C(=C/c2cccn2Cc2ccc(Cl)cc2)C(=O)N=C2SC=CN12	.	148*	-28	.	.	.
CC(=O)N1[C@@H]2c3ccc(C4=CCCCC4)c(=O)n3C[C@@H]2[C@@H](CO)[C@@H]1C(=O)Nc1ccccc1	-2	3	.	.	-4	-3
Nc1ccccc1Nc1cc(-c2ccccc2)nn1-c1cccc(Cl)c1	0	0	-5	.	20*	3
CCn1c(=N)c(S(=O)(=O)c2ccccc2)cc2c(=O)n3ccccc3nc21	-54	14	33*	1	2	11
CC(=O)Oc1cccc(C2=CC(=O)CC(C)(C)C2=O)c1	7	1	-6	5	22*	19
C[C@@H]1CN([C@@H](C)CO)C(=O)c2cc(NC(=O)c3ccncc3)ccc2O[C@@H](C)CCCCO[C@H]1CN(C)C(=O)C1CCCCC1	1	-5	.	-1	-6	-2
CCOc1ccc(N=c2oc3cc(O)ccc3cc2C(=O)NCC2CCCO2)cc1 (stereo not given)	-19	23	23	-2	-1	-2
CN1[C@@H]2CN(C(=O)C3CCOCC3)c3ccccc3[C@@H]2[C@@H]1CO	0	6	.	8	40*	6
CCCCn1nc(C(=O)Nc2ccc(-n3cnnn3)cc2)c2ccccc2c1=O	-1	-9	-6	1	57*	8
CC=Cc1ccc2n(c1=O)C[C@H]1[C@H](CO)[C@@H](C(=O)N[C@@H](C)c3ccccc3)[C@@H]2N1Cc1ccncc1 (mixture of isomers)	2	0	.	.	4	-1
O=[N+]([O-])c1c(Nc2ccc(O)cc2)cc(Cl)c2nonc12	42*	122	-4	.	6	-19
C[C@@H]1CN([C@@H](C)CO)S(=O)(=O)c2ccc(-c3cccc(C(=O)N(C)C)c3)cc2O[C@@H]1CN(C)C(=O)Cc1ccccn1	1	4	.	4	5	1
C[C@@H]1CCCCO[C@@H](CN(C)S(=O)(=O)c2cccs2)[C@@H](C)CN([C@H](C)CO)C(=O)c2cc(NC(=O)Nc3cccc4ccccc34)ccc2O1	.	16	.	3	-3	-1
C=CCn1c(SCC(=O)NCC)nnc1-c1cc2c(s1)CCC(CC)C2 (stereo not given)	6	13	-4	.	-7	-30
Cc1cccc(C)c1NC(=O)NC1(C(=O)N2CCCCC2)CCCCC1	-3	-5	-3	-1	-3	2
CCCNC(=O)Nc1ccc2c(c1)OC[C@@H](C)N(C(=O)C1CCOCC1)C[C@@H](C)[C@@H](OC)CN(C)C2=O	.	11	.	4	.	4
N#CCCn1cc(C=C(C#N)C#N)c(-c2ccc(Cl)cc2)n1	0	30	2	-6	7	6
O=S(=O)(CS(=O)(=O)Oc1ccccc1)Oc1ccccc1	2	-7	-7	4	23*	10
CO[C@@H]1CN(C)C(=O)c2ccc(NS(=O)(=O)c3cccc(F)c3)cc2OC[C@H](C)N(Cc2cc(F)ccc2F)C[C@@H]1C	-1	-23	.	-12	28*	-5
CCOC(=O)N1CCN(CCC(=O)Nc2ccc(Br)c(C)c2)CC1	-1	-18	.	-5	1	-23*
C[C@@H]1CN([C@H](C)CO)C(=O)Cc2cc(NC(=O)C3CC3)ccc2O[C@H]1CN(C)C(=O)Nc1ccccc1	0	3	.	1	105*	4
c1ccc(CCc2nn3c(Cn4cnc5ccccc54)nnc3s2)cc1	-3	-16	-6	.	-1	-24*
CCS(=O)(=O)c1ncc(Cl)c(C(=O)Nc2ccc(C)cc2)n1	3	63*	-3	.	1	-57
CC(=O)Nc1ccccc1OCc1nnc(-c2ccc(Cl)cc2)o1	1	-2	7	8	-5	-23
SMILES	ERAP1 inh	GSIS activator	CaV13 ICDI inh	PGC1a acetyl inh	DENV2 CPE rescue	Ecoli rRNA inh
C[C@H](NC(=O)C[C@@H]1C[C@H]2c3cc(NC(=O)C4CCC4)ccc3O[C@H]2[C@H](CO)O1)c1ccccc1	-1	-6	.	-4	-2	-4
Cc1noc(C)c1NC(=O)Nc1ccc2c(c1)C(=O)N([C@@H](C)CO)C[C@@H](C)[C@H](CN(C)Cc1ccccc1)O2	3	5	.	.	9	1
C#CCNC(=O)C1=C[C@H](c2ccc3c(c2)OCO3)C[C@H](OCCCCO)O1	.	-3	-11	.	26*	10
C[C@H]1CN(C)C(=O)c2cccc(N)c2O[C@H]1CN(C)S(C)(=O)=O	.	-18	.	.	.	2
N=c1c2c3c(sc2ncn1Nc1ccccc1)CCC3	-1	-14	-5	-9	-8	-17*
COC(=O)C(Cc1ccccc1)NC(=O)C12CC3CC(CC(C3)C1)C2 (stereo not given)	0	-24	-4	.	2	-34*
Cc1ccccc1-c1ccc(C2[C@@H]3CN(C(=O)C4CC4)C[C@H]2N3)cc1 (stereo not given in full)	-4	-21	.	-6	27*!	0
CCOc1ccc(/C=N/n2nnnc2N)cc1OCC	2	.	-21	-4	27*	-7
COCCN(C[C@H]1[C@H](c2ccccc2)[C@@H](CO)N1C(=O)C1CCC1)C(C)=O	.	6	.	10	.	3
Cc1ccc(S(=O)(=O)Nc2ccc3c(c2)C(=O)N([C@H](C)CO)C[C@@H](C)[C@H](CN(C)C(=O)Nc2c(C)noc2C)O3)cc1	2	8	.	7	2	-1
COc1cccc(NC(=O)N2CC3(C2)[C@H](c2ccccc2)[C@H](CO)N3C(=O)C2CCC2)c1	0	-6	.	.	1	0
O=C(CN1C(=O)C2C3CC(C(Br)C3Br)C2C1=O)OCC(=O)c1cccc([N+](=O)[O-])c1 (stereo not given)	5	1	-4	76*	5	23
Cc1ccc(-c2ccc(CN3C(C(C)C)C(=O)N(Cc4cn(Cc5ccco5)nn4)CCS3(=O)=O)cc2)cc1 (stereo not given)	-3	.	-2	3	28*	.
CCOc1ccc2nc(N3CCCCCC3)sc2c1	4	-25	-7	-6	-4	-32*
Cc1ccc(C23CC4CC(CC(C(N)=O)(C4)C2)C3)cc1	-3	-2	-3	.	?	-23*
COc1cc(NC(=O)[C@@H](Cc2ccccc2)NC(=O)[C@H]2O[C@@H](n3ccc(N)nc3=O)[C@H](O)[C@@H]2O)cc(OC)c1OC	-2	.	-5	.	?	10
Cc1cccc(C(=O)Nc2scc(-c3ccc(Br)cc3)c2C(=O)O)c1	-2	.	-17	-1	-7	5
COC(=O)C1=C(C)N(Cc2ccccc2C(F)(F)F)C(=NCc2ccc(C(F)(F)F)cc2)NC1CCc1ccccc1 (stereo not given)	-1	.	-5	.	4	-9
O=C(c1cccc(Cl)c1)N1CCC(=O)N(C(COCc2ccccc2)Cc2ccccc2)CC1 (stereo not given)	4	.	55*	.	?	-30
